Compound activity: PubChem BioAssay, Small Molecule Screening Facility, UW Madison
This is one part of a sample in which hits are shown more often than they occur.
RMI FANCM FP = inhibitors of human RMI core complex binding to FANCM MM2 | hit rate 0.58% among 70,000 | FP signal (polarization) at 33 µM | Fluorescence polarization, RMI core complex with F-MM2 peptide; active compounds read low; in the data active = FP signal below about 40
Active calls of the source: *; ! = not active in a repeat.

SMILES | RMI FANCM FP
COc1cccc(CSc2nc(CC(=O)NC3CC3)cc(=O)[nH]2)c1 | 54
C=CC(=O)Oc1ccc(N2C(=O)c3cccc([N+](=O)[O-])c3C2=O)cc1 | 58
O=C(NCc1ccccc1Cl)C(=O)NCC(c1cccs1)N1CCc2ccccc21 (centres undefined) | 51
COc1cccc2sc(Nc3nc4c(F)cc(F)cc4s3)nc12 | 28*
O=C(NN1C(=O)/C(=C\C=C\c2ccco2)SC1=S)c1ccc([N+](=O)[O-])cc1 | 21*
Cc1cc(Nc2ccc(N(C)C)cc2)c2ccc(C(F)(F)F)cc2n1 | 19*
CCc1nnc(NS(=O)(=O)c2ccc(NC(=O)c3coc4ccccc4c3=O)cc2)s1 | 47
Cc1cc(O)c2c(c1)Cc1cccc(O)c1C2=O | -15*
CCn1ccc(C(=O)Nc2nc(-c3ccccn3)cs2)n1 | 68
COC(=O)c1ccc(OCC(O)CN2CCN(CCN3C(=O)c4cccc5cccc(c45)C3=O)CC2)cc1 (centres undefined) | 56
COc1cccc(CSc2nc(C)c(CC(=O)N3CCN(C(=O)c4ccco4)CC3)c(=O)[nH]2)c1 | 62
CCn1c(=NC(=O)c2ccccc2F)sc2cc(F)ccc21 | 61
COc1ccc(-c2cc(-c3ccc(C)c(C)c3)nc3sc(C(=O)Nc4nsc(-c5ccc(Cl)cc5)n4)c(N)c23)cc1 | 78
C[C@H](NC(CCc1ccccc1)C(=O)O)C(=O)N1CCC[C@H]1C(=O)O (some centres undefined) | 34*
Cc1[nH]c2ccccc2c1C(c1ccco1)c1c(C)[nH]c2ccccc12 | 135
N#CC(=C(O)c1ccccc1Br)c1nc2ccccc2[nH]1 | 14*
Cc1nc(-n2nc(-c3ccco3)cc2NC(=O)Cc2ccc(F)cc2)[nH]c(=O)c1C | 61
CCCCCCCCCCCCCO | 55
COc1cc(C)c(C)cc1S(=O)(=O)NCC(c1ccsc1)N1CCc2ccccc2C1 (centres undefined) | 78
CN1C(=O)c2cccc(N)c2C1=O | -41*
CCN1C(=O)C(C)(C)COc2ccc(NC(=O)c3ccc4ccccc4c3)cc21 | 70
C=CCN1CCCC1CNC(=O)c1cc2[nH]nnc2cc1OC (centres undefined) | 61
COc1ccc(C2=NN(C(=O)c3ccco3)C(c3c(F)cccc3Cl)C2)cc1OC (centres undefined) | 59
CC(=O)NC(=O)/C(C#N)=C/N1CCN(c2ccccc2)CC1 | 53
Cc1c2c(n3c(nc4ccccc43)c1C#N)N(C(C)c1ccccc1)CC2 (centres undefined) | 79
SMILES | RMI FANCM FP
COc1cn(C)c(C(=O)Nc2ccc(OC(F)(F)F)cc2)cc1=O | 61
Cc1cc2c3c(c1)c(O)c(-c1ccccc1)c(=O)n3CCC2 | 62
COC(=O)c1sc2ccccc2c1NC(=O)c1ccc(Br)s1 | 85
O=C(Cc1ccc2ccccc2c1)N/N=C\c1ccccc1[N+](=O)[O-] | 65
CN1C(=O)C(C)(C)COc2ccc(NC(=O)c3cccc(Br)c3)cc21 | 68
COc1cccc(/C=C2\Oc3c(ccc(O)c3CN3CC4CC(C3)c3cccc(=O)n3C4)C2=O)c1 (centres undefined) | 68
COC(=O)c1ccc(NC(=O)c2csc(Nc3ccccc3)n2)cc1 | 93
O=C(Oc1cc(O)cc2c1C[C@@H](OC(=O)c1cc(O)c(O)c(O)c1)[C@@H](c1ccc(O)c(O)c1)O2)c1cc(O)c(O)c(O)c1 | 54
O=C(NCCN1CCN(c2ccccc2F)CC1)c1c(F)cccc1Cl | 65
CN1CCN2c3ncccc3Cc3ccccc3C2C1 (centres undefined) | 57
COc1ccccc1N1CCN(CCNC(=O)C(=O)NCc2ccc(C)cc2)CC1 | 62
COc1ccc(S(=O)(=O)NCCCn2ncccc2=O)cc1OC | 61
CCOC(=O)CCC(=O)OC1C(OC2C(C)C(OC3CC(C)(OC)C(O)C(C)O3)C(C)C(=O)OC(CC)C(C)(O)C(O)C(C)C(=O)C(C)CC2(C)O)OC(C)CC1N(C)C (centres undefined) | 63
CCCCCC(=O)N=Nc1c(O)[nH]c2ccc([N+](=O)[O-])cc12 | 65
CCCCOc1ccccc1-c1cc2c(SCC(=O)Nc3ccc(C)c(F)c3)nccn2n1 | 75
Cc1nc(-n2nc(-c3ccco3)cc2NC(=O)COc2ccc(Cl)cc2)[nH]c(=O)c1C | 57
COc1ccc(C)cc1S(=O)(=O)NCCn1ncccc1=O | 63
CCOC(=O)c1c(N)oc2c(-c3ccc(C)cc3)c3c(C(=O)OCC)c(N)oc3cc12 | 22*
O=C(Nc1nc(-c2cc(Cl)sc2Cl)cs1)c1ccc([N+](=O)[O-])s1 | 28*
c1ccc2c(c1)nc1n2CCN1 | 65
Fc1ccc2nc(Nc3nnc(-c4ccco4)o3)sc2c1 | 80
Cc1cc(C(=O)Nc2ccc3c(c2)C(=O)NC3=O)no1 | 62
CCOC(=O)c1cc(C#N)c2ccccn2c1=O | 33*
Fc1ccc2nc(Nc3nnc(-c4cccs4)o3)sc2c1 | 84
CCOc1ccc(CNC(=O)c2cc(-c3sc(C)nc3C)[nH]n2)cc1OCC | 65
SMILES | RMI FANCM FP
Cc1ccc(C(=O)NCC(c2ccsc2)N2CCCC2)cc1C (centres undefined) | 87
COc1ccc(/C=N\Nc2nc(-c3cccs3)cs2)cc1 | 61
N=C(N)SC1CS(=O)(=O)CC1O (centres undefined) | 65
CN(C)c1ccc(-c2nc3ccccc3c(=O)[nH]2)c(Cl)c1 | 51
O=C(CSc1nnc2nnc3ccccc3n12)N1CCOCC1 | 17*
COc1ccc(S(=O)(=O)NCC(c2ccc(N(C)C)cc2)N2CCc3ccccc3C2)cc1OC (centres undefined) | 55
O=C(CCc1nc2sc3c(c2c(=O)[nH]1)CCCCC3)N1CCN(c2ccccc2F)CC1 | 66
Cc1ccc(S(=O)(=O)NCC(c2ccsc2)N2CCN(C)CC2)s1 (centres undefined) | 66
NC(=O)Nc1ccc(F)cc1F | 57
Cc1cc(=S)nc(-c2ccccn2)[nH]1 | 55
CSc1nnc(C)c2cnn(-c3ccc(C)c(C)c3)c12 | 73
COc1ccc2c(C)cc(SCC(=O)c3ccc(OC)c(OC)c3)nc2c1 | 125
NC(CO)C(=O)NNCc1ccc(O)c(O)c1O (centres undefined) | -13*!
CCn1c(SCC(=O)Nc2sc(-c3ccccc3)cc2C(N)=O)nc2sc3c(c2c1=O)CCC(C)C3 (centres undefined) | 76
COc1nn(C)cc1C(=O)Nc1ccc(C(F)(F)F)cc1 | 57
Cc1ccc(S(=O)(=O)N2N=C(c3ccc(Br)cc3)CC2c2cccc([N+](=O)[O-])c2)cc1 (centres undefined) | 56
COc1cccc(CSc2nc(CC(=O)Nc3nnc(C)s3)cc(=O)[nH]2)c1 | 34*
Cc1ccccc1N1C(=O)c2cccc3c(C(=O)O)ccc(c23)C1=O | 60
Fc1ccc(-c2nc(=S)c3c([nH]2)Oc2ccc(Br)cc2C3)cc1 | 26*
CCOC(=O)N1CCc2c(sc(NC(=O)CCSc3ccc(Cl)cc3)c2C(N)=O)C1 | 58
O=C(/C=C/c1ccc(-c2cccc(Br)c2)o1)c1ccco1 | 77
O=C(CSc1nccc(-c2cccs2)n1)c1cc(-c2ccc(Cl)c(Cl)c2)no1 | 12*
CCOC(=O)c1cc(C#N)c(SCC(=O)Nc2ccc(C(C)=O)cc2)[nH]c1=O | 55
CN(C)c1ccc(CCCNC(=O)c2cc3ccccc3oc2=O)cc1 | 71
NC(=O)c1ccccc1NC(=O)CCCn1nc(-c2ccc(F)cc2)ccc1=O | 73
